PubChem BioAssay AID652122 (NMMLSC, 2013)

Test: myeloid differentiation promoters, wild-type HoxA9 cells, dose response, cell-based, flow cytometry, Powder Set01 subset01 (AID 652122)
Conditions: HoxA9 wt myeloid cells, GFP+/MAC1+ differentiation; series mostly up to 10 µM; percent double positive (differentiation): at the top concentration;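 active means at least 15% of cells fluorescing red and green at top dose, and half-maximal dose below 10 µM; inactive means the rest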

Percent double positive (differentiation), inactive:
O=C(O)c1cccnc1Nc1ccc(Cl)cc1 16.6%, O=C(CCNC(=O)c1ccc(Cl)cc1)NC1CCCc2ccccc21 (stereo not drawn) 9.24%, Cc1ccc(Nc2nc(=O)c3cccnc3s2)c(Br)c1 14.1%
